High-throughput results deposited in PubChem BioAssay by The Scripps Research Institute Molecular Screening Center.
Sampled rows, rich in hits. Any-hit rate of the full collection: about 3.4%.
PP1 counter: PP1-alpha (human) inhibition in PP5 counter-screen | P62136 | purified PP1alpha, OMFP fluorescence | inhibition, % at 6.7 µM | 0.9% of 320,000 active | AID 2235;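 active = inhibition above the mean inhibition of all tested compounds plus 3 SD, computed separately for each screening campaign, cut at about 15% in these data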
PAFAH1B3 inh: inhibitors of human PAFAH1B3 | Q15102 | recombinant PAFAH1B3, FP-rhodamine probe, fluorescence polarization | inhibition, % at 3.39 µM | 0.28% of 340,000 active;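 active = inhibition above the screen-wide average of all tested compounds plus 3 SD, cut at about 25% in these data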;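 note: 0% = enzyme with DMSO only and 100% = wells lacking PAFAH1B3 protein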
PP5 inh: blocks human protein phosphatase 5 activity; P53041; purified PP5c, OMFP substrate fluorescence; inhibition, % at 6.7 µM; 0.18% of 320,000 active; AID 1987;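 active = inhibition above the campaign's mean inhibition across all tested compounds plus 3 SD, cut at about 9.5% in these data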;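 note: 0% = DMSO only and 100% = 100 µM cantharidin control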
Target sequence (P53041 whole entry, looked up): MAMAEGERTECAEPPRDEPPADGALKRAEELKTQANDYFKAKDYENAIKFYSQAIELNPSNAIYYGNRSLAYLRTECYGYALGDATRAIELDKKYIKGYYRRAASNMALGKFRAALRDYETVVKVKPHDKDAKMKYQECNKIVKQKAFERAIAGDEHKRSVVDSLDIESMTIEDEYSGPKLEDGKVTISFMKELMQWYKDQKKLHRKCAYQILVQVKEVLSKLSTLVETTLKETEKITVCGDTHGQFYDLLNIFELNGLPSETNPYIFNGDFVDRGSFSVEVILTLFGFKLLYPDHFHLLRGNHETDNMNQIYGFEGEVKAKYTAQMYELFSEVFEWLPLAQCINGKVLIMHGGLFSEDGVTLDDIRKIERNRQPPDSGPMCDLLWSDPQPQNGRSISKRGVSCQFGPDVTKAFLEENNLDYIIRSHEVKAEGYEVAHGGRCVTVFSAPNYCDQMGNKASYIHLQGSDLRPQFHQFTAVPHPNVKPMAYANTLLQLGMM
PAFAH1B2 inh: blocks human PAF acetylhydrolase 1b catalytic subunit 2; 1.2% of 340,000 active; recombinant PAFAH1B2, FP-rhodamine activity probe, fluorescence polarization; P68402; AID 492953; inhibition, % at 3.39 µM;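 active = inhibition above the mean of all tested compounds plus 3 SD, cut at about 24% in these data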;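 note: 0% = enzyme with DMSO and 100% = wells lacking PAFAH1B2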
PAFAH2 inh: PAFAH2 (human) inhibition | 0.99% of 340,000 active | Q99487 | inhibition, % at 3.39 µM | AID 492956 | recombinant PAFAH2, FP-rhodamine activity probe, fluorescence polarization;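 active = inhibition above the mean over all tested compounds plus 3 SD, cut at about 30% in these data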;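 note: inhibitors block probe labeling of enzyme so polarization drops; 0% = enzyme with DMSO and 100% = wells lacking PAFAH2 protein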
pPAFAH inh: inhibitors of human plasma PAF acetylhydrolase (pPAFAH) | 1.5% of 330,000 active | Q13093 | AID 463082 | recombinant pPAFAH, FP-rhodamine probe fluorescence polarization | inhibition, % at 3.39 µM;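 active = inhibition above the mean inhibition across the screen plus 3 SD, cut at about 25% in these data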;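 note: inhibitors block binding of the rhodamine activity-based probe so polarization drops; 0% = enzyme with DMSO and 100% = wells lacking pPAFAH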
* hit, by the source's call; . = no result shown.

SMILES	PP1 counter	PAFAH1B3 inh	PP5 inh	PAFAH1B2 inh	PAFAH2 inh	pPAFAH inh
O=C(CNCCC1=CCCCC1)Nc1ccc(N2CCCCCC2)cc1	7.8	-1.5	5.3	8.2	10.7	32.2*
CCN(CC)c1ccc(C(=O)OCC(=O)N(C(C)C)C(C)C)cc1	1.4	5.9	1.7	5.2	26.8	6.5
COc1ccc(OC)c(S(=O)(=O)Nc2cc3c(cc2N2CCCC2)n(C)c(=O)c(=O)n3C)c1	1.4	8.5	5.0	2.1	9.2	9.4
O=C(O)CC1S/C(=N/N=C/c2ccc(-c3ccc(Cl)cc3[N+](=O)[O-])o2)NC1=O (configuration not stated)	-0.4	11.9	-0.9	7.5	12.9	17.1
CCc1cc2c(CN(C)Cc3ccccc3F)cc(=O)oc2cc1O	6.2	4.0	1.7	28.2*	-5.3	-0.2
CC(CNS(=O)(=O)c1ccc2c(c1)NC(=O)CCS2)c1ccccc1 (configuration not stated)	3.7	0.2	2.8	39.1*	-2.4	26.7*
O=C(O)CCc1ccc(S(=O)(=O)Nc2cc(C(F)(F)F)ccc2N2CCCC2)cc1	.	0.9	.	30.1*	7.7	.
NC(=O)C1CCCN(C(=O)c2ccc3c(c2)NC(=O)CS3)C1 (configuration not stated)	0.3	9.0	0.5	4.5	-1.4	1.5
Cc1ccc(S(=O)(=O)N2[C@@H](c3ccc(Br)cc3)C(C(=O)O)=CC[C@H]2c2ccc3c(c2)OCO3)cc1	.	6.7	.	72.1*	-1.9	6.8
O=C(CSc1nc2ccccc2n1CCc1ccccc1)N1CCOCC1	-1.2	-3.5	-1.0	-0.9	1.2	-2.2
NC(=S)N=Nc1c(O)cc(O)c2[nH]c(=O)ccc12	.	62.0*	.	51.4*	50.8*	.
O=C1c2cccc3cccc(c23)C(=O)N1OS(=O)(=O)c1ccccc1	1.8	2.1	0.4	-0.2	15.9	4.8
CC(=O)NC12CC3CC(C1)CC(C(=O)Nc1cccc(S(=O)(=O)N4CCCCCC4)c1)(C3)C2	.	2.6	.	-0.1	3.3	.
Cc1cc(C)n2c(=O)[nH]nc2c1	.	15.1	.	1.2	0.4	.
CC(=O)c1c(C)c(C)c2n1CCn1c(C)ccc1-2	0.4	-2.3	3.1	0.0	0.0	-4.2
COC(=O)/C=C/c1ccc2c(c1)OCO2	-1.8	0.1	-1.6	0.8	-5.0	-5.8
Cc1cc(C(=O)OCC(=O)Nc2ccc(F)cc2F)c(C)o1	2.2	3.4	0.5	9.0	44.9*	3.6
Cc1ccsc1/C=C1\Oc2cc(OCC(=O)c3ccccc3)ccc2C1=O	16.4*	3.2	1.4	2.8	-8.2	-0.9
O=C(CN1C(=O)NC(c2ccccc2)(c2ccccc2)C1=O)N1CCOCC1	-4.0	15.8	0.3	3.7	-0.8	2.6
CC(C)(C)c1ccc(OCC(=O)N(Cc2cccs2)C2CCS(=O)(=O)C2)cc1 (configuration not stated)	-0.5	2.2	1.5	29.1*	10.8	2.7
O=C1c2c(O)ccc(O)c2C(=O)c2c(NCCNCCO)ccc(NCCNCCO)c21	21.0*	3.5	3.1	3.5	0.0	3.9
CCOc1ccc(S(=O)(=O)Nc2cccc(C(=O)NCCCN3CCOCC3)c2)cc1	-5.6	-3.3	-0.5	2.0	0.6	3.6
Cc1cc(C)c(-n2c(C)cc(/C=C3/NC(=O)NC3=O)c2C)c(C)c1	7.3	.	3.8	.	.	27.3*
CCC(=O)NCc1c(C)c(C)n(Cc2ccccc2)c1-n1cccc1	0.0	-1.4	-1.0	27.6*	5.0	5.4
Cc1cc(Br)ccc1NC(=O)CN(C)C(=O)C1CCN(C(=O)c2ccc(Cl)cc2)CC1	.	8.5	.	7.9	-2.0	.
O=c1c2c(nc3cc(-c4ccc(Cl)cc4)[nH]n13)CCS2	-0.5	4.8	1.1	31.6*	20.3	16.1
Cc1[nH]n(-c2ncc(-c3ccccc3)s2)c(=O)c1C(c1ccc(Cl)cc1)C(C#N)C#N (configuration not stated)	3.7	14.4	4.4	7.6	29.3	27.1*
O=C(C1CC(Cl)CN1S(=O)(=O)c1ccc(Cl)cc1)N1CCOCC1 (configuration not stated)	-7.8	-2.6	-5.7	6.6	12.0	3.0
CCOC(=O)c1oc2ccccc2c1CN1CCCCC1	-4.0	3.4	-0.7	7.4	2.8	4.0
CC1CCN(C(=O)COC(=O)CSc2ccc(C(N)=O)cc2[N+](=O)[O-])CC1	-4.6	14.2	-1.6	0.9	9.0	6.5
